Screening results deposited in PubChem BioAssay by National Center for Advancing Translational Sciences (NCATS).
A selection: hits, their analogues and other compounds. The true share with any hit is near 7.9%.
Lassa entry inh – Lassa virus entry inhibition; Lassa virus pseudotype entry inhibition, cell reporter; Potency, µM (highest dose often 37.9 µM), actives largely listed as inhibitors; actives 1.2% (n = 300,000); calls by dose curve; tested in HEK293 cells; further: nearly all actives have a fitted effect of over 50% in size
FMDV inh – foot and mouth disease virus antiviral activity. FMDV antiviral cell-based qHTS. Potency, µM (titrated, usually from 57.9 µM), most hits filed as inhibitors. actives 1.2% (n = 410,000); calls by dose curve; tested in HEK293T cells; further: read-out not given here; nearly all actives have a fitted effect of over 45% in size
HCMV inh – human cytomegalovirus inhibition; actives 4.5% (n = 410,000); AID 1259415; activity change, negative = inhibition, % at 57.5 µM; HFF cells, HCMV-luciferase reporter, 72 h; active compounds read low; in the data active means activity change below about -60%; inconclusive means no clear call, values can overlap the other calls; inactive means above about -39%
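HFF cells seeded 16 h at 37C, treated with compounds, infected with luciferase-reporter HCMV at MOI 1 PFU/cell; luciferase read at 72 h post infection, normalized to buffer-only and Salinomycin controls.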
Marburg entry inh – inhibitors of Marburg virus binding or cell entry; Marburg virus pseudotyped entry inhibition, cell reporter; Potency, µM (series often up to 37.8 µM), most hits filed as inhibitors; actives 1.8% (n = 300,000); calls by dose curve; tested in HEK293 cells
HCV inhibitor – HCV inhibition; AID 651820; actives 3.4% (n = 340,000); Potency, µM (top dose mostly 41.8 µM), usual class: inhibitors; Huh7.5.1 HCVcc-Cre infection, luciferase reporter, 44 h; active means well fitted inhibition curve with a large enough effect; inconclusive means small, poorly fitted or top-dose-only effect, or another doubt; inactive means no such curve, though single readings can be large or run the other way
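HCVcc-Cre virus at an moi near 0.5 was added right after compound to cells cultured 4 h from seeding (1,000 cells/well). Luciferase activity was determined 44 h later, 15 min after substrate addition at RT.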
Hits are given with their value; . = inactive; ? = inconclusive; / = not tested or not shown; ! = a repeat was not active; [ ] = dose if it differs, or a comment.

SMILES	Lassa entry inh	FMDV inh	HCMV inh	Marburg entry inh	HCV inhibitor
Cc1ccc(NC(=O)c2ccc3c(=O)n4c(nc3c2)CCCCC4)nc1	.	.	.	.	?
NC(=O)C1CCN(C(=O)Cc2ccsc2)CC1	.	.	.	?	.
COCCNC(=S)N1CCc2cc(OC)c(OC)cc2C1COc1ccc(C(C)C)cc1 (centres undefined)	?	.	.	13µM	?
N#Cc1ccc(NC(=O)COC(=O)c2cccnc2Cl)cc1	.	.	.	?	.
COc1ccc(NC(=O)NC(=O)c2ccccc2)cc1	/	.	.	/	.
COc1ccc(OC)c(NC(=O)C2CCN(S(=O)(=O)c3ccc4c(c3)CC(C)N4C(C)=O)CC2)c1 (centres undefined)	.	.	-86!	.	.
COc1ccc(C(C)=O)cc1CSc1nnc(C)s1	.	.	.	.	.
c1ccc(-c2ccc(-c3nc(-c4ccncc4)no3)cc2)cc1	?	/	-72	?	.
CCOc1ccc(NS(=O)(=O)c2ccc(C(=O)N3CCCCCC3)cc2)cc1	?	?	?	?	.
COc1c(Br)cc(Br)cc1/C=N/NC(=O)c1cccnc1	/	.	.	/	.
Cc1c(Br)cccc1NC(=O)C1(C)CCN1Cc1ccc(OC(C)C)cc1 (centres undefined)	/	.	?	/	/
CC1(C)CC(=O)C=C(NCCN2CCN(C(=S)NC3CCCCC3)CC2)C1	.	.	.	.	.
CS(=O)(=O)Nc1cccc(-c2ccc3ncnc(NCc4cccnc4)c3c2)c1	/	.	/	/	/
CCNS(=O)(=O)c1ccc(CCC(=O)N2CCN(c3cccc(Cl)c3)CC2)cc1	?	28.2µM	.	?	?
C=C(C)C(=O)C=Cc1ccc(Br)cc1	/	/	/	.	/
CCOC(=O)c1sc(NC(=O)c2cccnc2)c(C#N)c1C	.	.	.	.	.
COc1ccc(OC)c(NC(=O)C(C)Oc2ccc(Br)cc2)c1 (centres undefined)	.	.	?	.	11µM
CCCCNc1c(-c2ccc(OC)c(SC(C)CC)c2)nc2ccc(Cl)cn12 (centres undefined)	/	.	.	/	?
Cc1cc(=O)n2nc(N3CCCC(C(=O)NC4CCC(C)CC4)C3)sc2n1 (centres undefined)	.	.	-61	.	.
CCN(C[C@H]1N[C@@](CC)(C(=O)OC)[C@H]2C(=O)N(C)C(=O)[C@@H]12)C(=O)Nc1ccc(C)cc1	/	.	.	/	3.16µM
C#CCOCCOCCOCCNc1nc(N2CCN(C(=O)CCCCCCCCCCNC(=O)[C@H](CCCCN)n3cc(C[C@@H](C)CC)nn3)CC2)nc(N2CCN(C(=O)CCCCCCCCCCNC(=O)[C@H](CCCCN)n3cc(C[C@@H](C)CC)nn3)CC2)n1	/	39.8µM	/	/	.[8.37 µM]
COc1ccc(-n2c(-c3ccc(Br)cc3)n[nH]c2=S)cc1	/	.	.	/	.
CC(Cl)C(=O)c1c[nH]c2ccccc12 (centres undefined)	.	.	-67	.	.
S=C(NCCc1ccccc1)Nc1ccccn1	.	.	.	?	.
Cc1nc2cnc(N3CCOCC3)nc2n(C[C@H]2CCCO2)c1=O	/	.	/	/	/
SMILES	Lassa entry inh	FMDV inh	HCMV inh	Marburg entry inh	HCV inhibitor
COc1ccccc1C(=O)Nc1onc(C)c1C#N	.	.	.	.	.
Cc1ccccc1S(=O)(=O)N(C)C[C@H]1OCc2cnnn2CCCC(=O)N([C@H](C)CO)C[C@H]1C	/	.	.	/	/
CC(=O)N1CCc2ccc(S(=O)(=O)N3CCc4ccccc43)cc21	/	.	?	/	22µM
COc1ccc(/C=C2\SC(=S)N(CCC(=O)N3CCCCC3CCO)C2=O)cc1 (centres undefined)	/	?	-84	/	.
O=S(=O)(c1ccc(NC(=S)NC23CC4CC(CC(C4)C2)C3)cc1)N1CCCCC1	/	.	-90.2	/	/
COc1ccccc1NC(=O)C(C)Sc1nnc2ccc3ccccc3n12 (centres undefined)	.	.	.	.	/
COc1ccc(/C=C/C(=O)Nc2ccc3nc4c(c(Nc5ccc(OC)c(OC)c5)c3c2)CCCC4)cc1	?	.	-99	?	/
Nc1ccccc1S(=O)(=O)C(F)F	/	.	.	/	.
CN(CC(=O)NCc1ccccn1)S(=O)(=O)c1cc(Cl)ccc1Cl	.	.	.	.	.
O=C(c1ccc(-c2ccc([N+](=O)[O-])cc2)o1)N1CCCC(C(F)(F)F)C1 (centres undefined)	.	.	-75.8	.	?
COC(=O)[C@H]1[C@H](CO)[C@H]2Cn3c(ccc(Br)c3=O)[C@@H]1N2C(=O)NC(C)C	/	/	.	/	/
CCC(C)(C)C1CCC(=NNC(=S)Nc2ccccc2)CC1 (centres undefined)	?	.	.	.	.
COc1ccc(Oc2cc(NC(=O)c3nn(C)cc3[N+](=O)[O-])cc([N+](=O)[O-])c2)cc1	?	?	-110	.	?
Cc1sc2ncnc(N3CCN(CCOc4ccc(Cl)cc4)CC3)c2c1C	?	?	-93.2	?	10µM
CCCOc1cccc([C@H]2/C(=C(/O)c3ccc(F)cc3)C(=O)C(=O)N2CCN(C)C)c1	/	/	/	.	/
CCN1CCCC1CNC(=O)c1cnn(-c2nccc(-c3ccccc3F)n2)c1C (centres undefined)	/	.	/	/	/
c1ccc(Nc2c3c(nc4ccccc24)CCC3)cc1	.	?	?	?	?
CCc1ccccc1NC(=O)CSc1nc2n[nH]c(C)c2c(=N)n1-c1ccc(OC)cc1	.	?	.	?	11µM
CCOc1ccc(-c2nnc(SCC(=O)Nc3cc(F)ccc3F)o2)cc1	.	.	?	.	/
Cc1csc2c(NCCCN3CCOCC3)ncnc12	.	.	.	.	.
CCN(CC)CCNC(=O)c1c(C)oc2ncnc(N3CCOCC3)c12	.	.	.	/	/
NC(=O)c1cc([N+](=O)[O-])ccc1NCc1ccccn1	/	.	.	/	.
O=C(NCc1cccc(F)c1)c1cccc(OC2CCN(C(=O)C3CC3)CC2)c1	.	28µM	?	?	/
O=C(NCCC(F)(F)F)C1=CN2CCN(Cc3cccc(Cl)c3)C(=O)N=C2O1	/	/	.	/	/
CCn1c2ccccc2c2cc(NC(=O)CC(C)=O)ccc21	.	.	.	.	12.6µM
SMILES	Lassa entry inh	FMDV inh	HCMV inh	Marburg entry inh	HCV inhibitor
CCOc1cc(N2CCOCC2)c(OCC)cc1NC(=O)COC(=O)CCOc1cc(C)ccc1C	.	.	.	.	.
Cc1cc(Cl)ccc1NC(=S)NCCc1ccc(Cl)cc1	.	.	-83	?	?
COc1ccc(NC(=O)C2SC(=S)N=C2N)cc1 (centres undefined)	/	/	/	.	/
Cc1[nH]c2ccccc2c1/C=N/NC(=O)C1CC1(c1ccccc1)c1ccccc1 (centres undefined)	?	39.8µM	.	?	?
COc1ccc(NC(=O)C2Cc3c(-c4ccccc4Oc4ccccc4)ccnc3O2)cc1OC (centres undefined)	/	25.1µM	-75.9	/	/
CC(=O)c1c(C)[nH]c(C(=O)CSc2nc3ccc(C)cc3[nH]2)c1C	.	?	.	.	?
ClC(Cl)c1nnc(-c2ccccc2)c(-c2c[nH]c3ccccc23)n1	.	.	-86	?	?
CC(=O)N1c2ccc(S(=O)(=O)NCCC(=O)Nc3ccc(Br)c(C)c3)cc2CC1C (centres undefined)	.	?	?	/	/
CCOc1ccccc1C(=O)Nc1nccs1	.	.	.	?	5.62µM
